Data on 18 compounds can be found in PubChem BioAssay.

A short description of experiment [1]: antimalarial activity against Dd2 strain (AID 2302;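 active = growth inhibition above 50% at the single 2 µM test dose, taken to imply half-maximal potency below 2 µM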;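 also: 0% = DMSO untreated growth and 100% = chloroquine plus artemisinin killed control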). Conditions: P. falciparum Dd2 in RBCs, LDH growth readout, 72 h; at 2 µM; active compounds read high.
The nature of experiment [2]: HepG2 cytotoxicity, primary screen, cytotoxicity control for P. falciparum antimalarial project, cell-based, ATP luminescence (AID 2303;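 active = inhibition above 50%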;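 also: 0% = DMSO wells and 100% = digitonin-killed cells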). Conditions: HepG2 viability, 24-48 h, at 10 µM, active compounds read high.
Experiment [3] addresses L-lactate dehydrogenase (Plasmodium falciparum (isolate CDC / Honduras)) (UniProt Q27743). Put plainly: PfLDH activity inhibition – cell lysate, 3D7 strain, counter-screen for P. falciparum growth inhibition project (AID 2304).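 Also: 0% = vehicle and 100% = reference inhibitor.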 Conditions: P. falciparum 3D7 crude extract, LDH APAD/NBT absorbance; at 2 µM; active compounds read high.
A short description of experiment [4]: inhibition of 3D7 malaria parasite growth – strain 3D7 (AID 2306).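 Also: 0% = DMSO wells and 100% = chloroquine plus artemisinin control wells.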 Conditions: P. falciparum 3D7 erythrocytic growth, LDH absorbance, 72 h; at 2 µM; active compounds read high.
Experiment [5] addresses Calcium-dependent protein kinase 1 (Plasmodium falciparum (isolate 3D7)) (UniProt P62344). Put plainly: PfCDPK1 kinase inhibitors, biochemical, TCAMS library (AID 1159585; cut-off not given, nearly all actives have IC50 up to about 0.98 µM;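 also: inhibitors leave more ATP so luminescence rises with inhibition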). To be noted: recombinant PfCDPK1, Kinase-Glo ATP depletion luminescence.
Experiment [6] has as its target Plasmodium falciparum protein kinase 6 (PK6, PF3D7_1337100) (UniProt Q8IDW1). Put plainly: PfPK6 kinase inhibitors, biochemical, TCAMS library (AID 1159586). Conditions: recombinant PfPK6, Kinase-Glo ATP depletion luminescence. Background: In Kinase-Glo more light means more ATP remaining.
Experiment [7] addresses Protein kinase 7 (PK7), Plasmodium falciparum 3D7 (PF3D7_0213400) (UniProt Q7YTF7). Put plainly: inhibition of Plasmodium PK7 catalytic activity – biochemical, TCAMS antimalarial set, Kinase-Glo luminescence (AID 1159587). To be noted: recombinant PfPK7, Kinase-Glo ATP depletion luminescence.
The target in experiment [8] is Calcium-dependent protein kinase 4 (Plasmodium falciparum (isolate 3D7)) (UniProt Q8IBS5). Put plainly: PfCDPK4 kinase inhibitors, biochemical, TCAMS library (AID 1159588; cut-off not given, nearly all actives have IC50 up to about 0.91 µM). To be noted: recombinant PfCDPK4, Kinase-Glo ATP depletion luminescence.
Calcium-dependent protein kinase 4 (Plasmodium falciparum (isolate 3D7)), sequence (Q8IBS5 whole entry, looked up): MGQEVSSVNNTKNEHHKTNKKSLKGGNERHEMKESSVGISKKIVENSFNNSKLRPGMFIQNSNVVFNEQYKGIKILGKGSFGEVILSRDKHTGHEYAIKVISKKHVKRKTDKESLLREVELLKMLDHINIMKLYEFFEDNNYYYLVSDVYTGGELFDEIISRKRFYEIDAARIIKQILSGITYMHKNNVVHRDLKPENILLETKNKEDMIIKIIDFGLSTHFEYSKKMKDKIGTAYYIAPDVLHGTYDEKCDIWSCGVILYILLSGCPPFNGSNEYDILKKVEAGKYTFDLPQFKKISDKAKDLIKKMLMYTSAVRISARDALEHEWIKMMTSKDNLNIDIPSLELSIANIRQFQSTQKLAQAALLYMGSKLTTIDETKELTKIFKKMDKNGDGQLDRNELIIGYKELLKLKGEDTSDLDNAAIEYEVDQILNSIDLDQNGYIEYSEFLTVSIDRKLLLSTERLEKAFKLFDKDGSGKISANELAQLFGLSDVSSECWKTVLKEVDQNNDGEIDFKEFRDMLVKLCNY

A number with no mark means an inactive call. For part of these data: Entries with a potency or affinity are not part of this list. Active and inactive are the calls of the source. Unless noted, no rule for the calls is given here.

L-lactate dehydrogenase (Plasmodium falciparum (isolate CDC / Honduras)), sequence (Q27743 whole entry, looked up): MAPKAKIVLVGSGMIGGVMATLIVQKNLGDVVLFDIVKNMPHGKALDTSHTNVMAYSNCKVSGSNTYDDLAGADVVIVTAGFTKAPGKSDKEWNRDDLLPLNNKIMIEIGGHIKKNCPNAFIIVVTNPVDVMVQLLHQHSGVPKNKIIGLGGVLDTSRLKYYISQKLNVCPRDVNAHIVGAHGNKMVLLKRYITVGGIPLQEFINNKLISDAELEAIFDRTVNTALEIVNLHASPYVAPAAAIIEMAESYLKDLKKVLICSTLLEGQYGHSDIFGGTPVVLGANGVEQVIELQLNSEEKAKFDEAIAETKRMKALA
Plasmodium falciparum protein kinase 6 (PK6, PF3D7_1337100), sequence (Q8IDW1 1-305): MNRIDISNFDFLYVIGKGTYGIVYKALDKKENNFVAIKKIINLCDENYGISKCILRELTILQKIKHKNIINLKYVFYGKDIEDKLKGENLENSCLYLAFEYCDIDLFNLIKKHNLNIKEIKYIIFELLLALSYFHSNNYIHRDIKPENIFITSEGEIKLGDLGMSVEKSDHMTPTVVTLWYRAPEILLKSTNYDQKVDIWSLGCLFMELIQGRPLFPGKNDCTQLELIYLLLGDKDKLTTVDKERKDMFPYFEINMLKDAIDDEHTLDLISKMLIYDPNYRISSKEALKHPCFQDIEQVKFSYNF
Protein kinase 7 (PK7), Plasmodium falciparum 3D7 (PF3D7_0213400), sequence (Q7YTF7 1-343): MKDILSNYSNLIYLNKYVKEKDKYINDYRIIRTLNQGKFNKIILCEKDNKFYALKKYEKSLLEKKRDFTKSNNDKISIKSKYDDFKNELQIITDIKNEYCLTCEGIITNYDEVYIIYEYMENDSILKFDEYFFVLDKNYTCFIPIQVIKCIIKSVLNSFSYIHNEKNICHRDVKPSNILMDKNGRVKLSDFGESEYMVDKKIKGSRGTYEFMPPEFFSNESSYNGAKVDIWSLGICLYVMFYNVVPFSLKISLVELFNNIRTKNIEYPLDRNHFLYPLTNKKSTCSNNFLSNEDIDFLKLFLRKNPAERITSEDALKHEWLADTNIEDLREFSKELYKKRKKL
Calcium-dependent protein kinase 1 (Plasmodium falciparum (isolate 3D7)), sequence (P62344 whole entry, looked up): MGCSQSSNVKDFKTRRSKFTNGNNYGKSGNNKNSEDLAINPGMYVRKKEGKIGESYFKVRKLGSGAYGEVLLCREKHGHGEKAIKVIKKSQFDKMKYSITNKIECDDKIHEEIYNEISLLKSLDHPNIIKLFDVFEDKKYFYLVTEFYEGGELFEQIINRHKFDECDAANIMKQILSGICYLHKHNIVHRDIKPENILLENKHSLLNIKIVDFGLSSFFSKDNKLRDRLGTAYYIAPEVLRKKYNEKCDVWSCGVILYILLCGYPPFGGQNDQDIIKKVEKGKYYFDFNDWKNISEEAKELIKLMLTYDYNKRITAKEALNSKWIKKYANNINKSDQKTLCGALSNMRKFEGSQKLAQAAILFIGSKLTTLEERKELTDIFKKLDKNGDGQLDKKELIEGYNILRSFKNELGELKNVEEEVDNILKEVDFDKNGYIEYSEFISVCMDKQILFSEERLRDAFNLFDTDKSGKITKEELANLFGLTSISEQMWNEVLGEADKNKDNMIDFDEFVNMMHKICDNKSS

Take `Cc1ccc(NC(=O)c2ccc3ncccc3c2)cc1OC1CCN(CCC(C)C)C1` (centres undefined): the figures for the growth inhibition in experiment [1] and in experiment [4] were 62% (active) and 98% (active), respectively. The inhibition in experiment [2] is 5%; in experiment [3] it was -4%. Also, the outcome in experiment [5], in experiment [6], in experiment [7] and in experiment [8] was inactive.
As to `COc1ccc(C2CCN(CCCCNC(=O)c3ccc(NC(=O)c4ccc(Cl)cc4)cc3)CC2)cc1Cl`, the growth inhibition is 75% (active) in experiment [1] and 97% (active) in experiment [4]. Moreover, the inhibition is 28% in experiment [2] and 4% in experiment [3]. Besides, the result in experiment [5], in experiment [6], in experiment [7] and in experiment [8] was inactive.
On to `COc1ccc(NC(=O)C2c3ccccc3C(=O)N(C3CCCC3)C2c2cccs2)c(OC)c1` (centres undefined), for which the results for the growth inhibition in experiment [1] and in experiment [4] were 54% (active) and 84% (active), respectively. Also, the inhibition in experiment [2] was 3%; in experiment [3], 4%. Also, the result in experiment [5], in experiment [6], in experiment [7] and in experiment [8] was inactive.
As to `NC(N)=Nc1ccc(OCCCCCOc2ccc(N=C(N)N)cc2Br)c(Br)c1`, the growth inhibition was 95% (active) in experiment [1] and 92% (active) in experiment [4]. The results for the inhibition in experiment [2] and in experiment [3] were 27% and 0%, respectively. Also, the outcome in experiment [5], in experiment [6], in experiment [7] and in experiment [8] was inactive.
As to `CC(C)C[C@@H](C(=O)N[C@@H](CCCCNC(=O)OCc1ccccc1)C(=O)Nc1nccs1)[C@H](C)N(O)C=O`, the growth inhibition was 98% (active) in experiment [1] and 99% (active) in experiment [4]. The results for the inhibition in experiment [2] and in experiment [3] were -2% and 8%, respectively. Besides, the result in experiment [5], in experiment [6], in experiment [7] and in experiment [8] was inactive.
Consider `NC1=NC2(CCCCC2)N(OCCCCCCCCNc2nc(N)nc(N)n2)C(N)=N1`, for which the growth inhibition in experiment [1] was 99% (active); in experiment [4], 96% (active). For the same compound, the inhibition in experiment [2] was 44%; in experiment [3], -5%. Moreover, the outcome in experiment [5], in experiment [6], in experiment [7] and in experiment [8] was inactive.
With `N#Cc1ccc(N[C@@H](CC2CCCCC2)C(=O)Nc2ccc(-c3ccccc3)cc2)c2ccccc12`, the growth inhibition was 99% (active) in experiment [1] and 100% (active) in experiment [4]. Also, the inhibition in experiment [2] was 34%; in experiment [3], -8%. For the same compound, the result in experiment [5], in experiment [6], in experiment [7] and in experiment [8] was inactive.
On to `N#Cc1ccc2[nH]cc(CN3CCC4(CC3)CN(CCNCc3ccccc3)C(=O)CO4)c2c1`, for which the growth inhibition in experiment [1] was -2%; in experiment [4], 98% (active). The results for the inhibition in experiment [2] and in experiment [3] were -3% and 1%, respectively. Further, the outcome in experiment [5], in experiment [6], in experiment [7] and in experiment [8] was inactive.
As for `O=C1C=Cc2ccccc2/C1=C/c1sc(=NCc2ccccc2)n(Cc2ccccc2)c1O`, the growth inhibition in experiment [1] and in experiment [4] was 98% (active) each time. Further, the inhibition in experiment [2] was 0%; in experiment [3] it was -7%. For the same compound, the outcome in experiment [5], in experiment [6], in experiment [7] and in experiment [8] was inactive.
In the case of `COc1ccc2nccc(N(C)CC3(O)CCN(CC(O)c4ccc5c(c4)NC(=O)CS5)CC3)c2n1` (centres undefined), the values for the growth inhibition in experiment [1] and in experiment [4] were -4% and 101% (active), respectively. For the same compound, the inhibition was 1% in experiment [2] and -5% in experiment [3]. The outcome in experiment [5], in experiment [6], in experiment [7] and in experiment [8] was inactive.
As to `Cc1ccc(O)c(CN2CCCC(COC(c3ccc(F)cc3)c3ccc(F)cc3)C2)c1` (centres undefined), the growth inhibition in experiment [1] and in experiment [4] was 98% (active) each time. For the same compound, the inhibition was 19% in experiment [2] and 0% in experiment [3]. The result in experiment [5], in experiment [6], in experiment [7] and in experiment [8] was inactive.
With `COc1ccccc1-n1c(SCC(=O)c2ccc3c(c2)CC(=O)N3C)nnc1-c1cccs1`, the growth inhibition in experiment [1] was 55% (active); in experiment [4], 95% (active). The inhibition in experiment [2] is 7%; in experiment [3] it was -3%. Besides, the outcome in experiment [5], in experiment [6], in experiment [7] and in experiment [8] was inactive.
In the case of `N#Cc1cc(C(=O)c2cc(Br)ccc2O)cn(C2CCCCC2)c1=O`, the growth inhibition in experiment [1] is 9%; in experiment [4], 89% (active). For the same compound, the inhibition in experiment [2] and in experiment [3] was 3% in each case. Also, the outcome in experiment [5], in experiment [6], in experiment [7] and in experiment [8] was inactive.
Consider `COc1ccc(S(=O)(=O)NCCCC2CCN(CCCCCNC(=O)C=Cc3ccc(Cl)c(Cl)c3)CC2)cc1`, for which the growth inhibition is 12% in experiment [1] and 85% (active) in experiment [4]. For the same compound, the inhibition in experiment [2] was 24%; in experiment [3] it was 0%. The outcome in experiment [5], in experiment [6], in experiment [7] and in experiment [8] was inactive.
Consider `Nc1ncnc2nc(-c3ccc(F)cc3)cc(-c3ccc(NC(=O)c4ccccc4)cc3)c12`, for which the growth inhibition is 97% (active) in experiment [1] and 100% (active) in experiment [4]. Further, the inhibition was -6% in experiment [2] and 0% in experiment [3]. The result in experiment [5], in experiment [6], in experiment [7] and in experiment [8] was inactive.
`Cc1cc(C2CCN(CCCCNC(=O)c3ccc(-c4ccc(C#N)cc4)cc3)CC2)c(C)cc1O`: the growth inhibition in experiment [1] and in experiment [4] was 96% (active) throughout. The figures for the inhibition in experiment [2] and in experiment [3] were 27% and 3%, respectively. Moreover, the result in experiment [5], in experiment [6], in experiment [7] and in experiment [8] was inactive.
Take `COCCNCc1cccc(-c2ccc(CNC3CCN(Cc4ccccc4)CC3)cc2)c1`: the growth inhibition is 97% (active) in experiment [1] and 100% (active) in experiment [4]. In addition, the inhibition in experiment [2] was 34%; in experiment [3], -7%. Also, the result in experiment [5], in experiment [6], in experiment [7] and in experiment [8] was inactive.
Consider `Cc1noc(C)c1-c1ccc2c(Nc3ccccc3C(C)(C)C)c(C(=O)NCc3cccc4ccccc34)cnc2c1`, for which the growth inhibition is 64% (active) in experiment [1] and 96% (active) in experiment [4]. Moreover, the figures for the inhibition in experiment [2] and in experiment [3] were 4% and -2%, respectively. For the same compound, the outcome in experiment [5], in experiment [6], in experiment [7] and in experiment [8] was inactive.

The inhibition is the relative decrease from the control value, in per cent.
